Vc quorum ag = inducers of Vibrio cholerae quorum light production without autoinducers, primary screen, BH1578 luxS cqsA deficient, single point; AID 588436, 2011; hit rate 0.16% among 350,000; activation, % at 18.7 µM; V. cholerae BH1578 lux reporter, luminescence, 6 h; in the data active means activation mostly above about 9.7%, no sharp cut-off
PrPC TRFRET = inhibitors of human cell surface prion protein PrPC, primary screen, cell-based, TR-FRET; Major prion protein (Homo sapiens), P04156; TR-FRET read-out; inhibition, % at 13.8 µM; hit rate 0.43% among 370,000; in the data active means inhibition above about 24%; further: 0% = median of the test wells and 100% = reference compound wells
MazEF act = activators of E. coli MazEF toxin-antitoxin RNase, primary screen, biochemical, fluorescence, uHTS; Endoribonuclease toxin MazF (Escherichia coli (strain K12)), P0AE70; FAM/BHQ RNA-DNA oligo cleavage fluorescence, 5 h; activation, % at 20 µM; hit rate 0.32% among 350,000; in the data active means activation above about 50%
Target sequence (P0AE70 whole entry, looked up): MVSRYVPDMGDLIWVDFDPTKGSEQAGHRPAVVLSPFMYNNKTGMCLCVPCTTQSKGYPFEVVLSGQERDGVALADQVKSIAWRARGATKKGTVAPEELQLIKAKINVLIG
CCHF vOTU inh-1 = CCHFV vOTU protease inhibitors, primary screen, biochemical, Pep-AMC substrate, fluorescence; Crimean-Congo hemorrhagic fever virus L polyprotein viral ovarian tumor (vOTU) protease …; inhibition, % at 11.5 µM; hit rate 0.55% among 370,000; further: 0% = vehicle wells with enzyme and 100% = no enzyme wells
Yp Topo-I inh = Yersinia pestis topoisomerase I inhibitors, primary screen, biochemical, cleavage product accumulation, plate reader, single point; hit rate 0.064% among 360,000; Y. pestis Topo-I cleavage product accumulation; AID 504884, 2011; activity, % at 10 µM; DNA topoisomerase I (Yersinia pestis CO92); in the data active means activity above about 50%, passing the limit was not always enough
VHR inh abs = VHR1 phosphatase inhibitors, primary screen, biochemical, absorbance, uHTS | Dual specificity protein phosphatase 3 (Homo sapiens), P51452 | recombinant VHR phosphatase, pNPP absorbance | inhibition, % at 13.3 µM | hit rate 0.52% among 290,000; in the data active means inhibition above about 50%
Target sequence (P51452 whole entry, looked up): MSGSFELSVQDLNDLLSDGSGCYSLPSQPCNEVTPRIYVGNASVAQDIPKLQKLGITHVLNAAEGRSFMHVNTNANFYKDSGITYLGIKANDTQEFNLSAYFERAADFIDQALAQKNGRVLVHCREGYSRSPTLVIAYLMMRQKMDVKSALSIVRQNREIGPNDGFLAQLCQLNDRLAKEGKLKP
CCHF vOTU inh-2 = CCHFV vOTU protease inhibitors, confirmation, biochemical, Pep-AMC substrate, fluorescence; shares compounds with CCHF vOTU inh-1; Recombinant CCHFV vOTU; inhibition, % at 11.5 µM; hit rate 17% among 1,900; AID 686976, 2013
* marks the source's active call; other numbers are inactive results; i = inactive; . = no result shown. A selection: hits, their analogues and other compounds. The true share with any hit is near 1.8%. Unless noted, no stated cut-off is given here; in the data, active means inhibition above about 30%; inactive means the rest.

SMILES	Vc quorum ag	PrPC TRFRET	MazEF act	CCHF vOTU inh-1	Yp Topo-I inh	VHR inh abs	CCHF vOTU inh-2
COc1ccc(C(=O)N(Cc2ccco2)Cc2cccs2)c(O)c1	-10	-8	2	34*	21	-12	-1
Cc1ccc2c(Cl)c(C(=O)N/N=C/c3cccn3C)sc2c1	i	0	71*	-4	0	19	.
C=CCn1c(NC(=O)c2ccccc2Cl)c(C#N)c2nc3ccccc3nc21	0	1	14	82*	9	33	45*
O=C1C(=Cc2ccc(Cl)cc2)CCc2ccccc21	.	-9	.	-3	.	.	.
Cc1cc(C(=O)CCC(=O)NCC2COc3ccccc3O2)c(C)s1 (centres undefined)	-2	-5	-8	-24	22	.	.
CC(C)c1ccc(OCC(=O)Nc2cccc(C(=O)Nc3ccccc3C(=O)O)c2)cc1	-1	7	7	31*	7	21	-11
O=[N+]([O-])c1c(NCCCO)cc(SCc2ccco2)c2nonc12	-4	-30	2	48*	-11	-2	1
Cn1c(=O)c2cc(NC(=O)NCc3ccc(F)cc3)ccc2n1Cc1cccc(C(F)(F)F)c1	0	17	.	-61	16	.	.
O=C1Nc2ccccc2/C1=C\C(=O)c1ccccc1	-2	-2	7	2	-10	-29	.
Cc1ccc(S(=O)(=O)N(C)C)cc1NC(=O)CN1C(=O)NC2(CCCc3ccccc32)C1=O (centres undefined)	0	5	11	-1	10	-10	.
Cc1c(C#N)c(O)[nH]c(=O)c1N=Nc1ccc(Cl)c(C(=O)O)c1	-2	-50	2	31*	13	.	-3
CC1=C(C(=O)N(C(C)C)C(C)C)CC(CC(=O)NCC2CCCCC2)C(=O)N1Cc1ccc(C(C)(C)C)cc1 (centres undefined)	.	11	.	38*	.	.	9
COc1ccccc1/C=C/CN1CCCC(CO)(CCc2ccccc2)C1 (centres undefined)	1	-2	5	3	17	18	.
Oc1cc(NCCc2cccnc2)cc2cccnc12	-1	-11	15	41*	-2	.	13
COC(=O)Nc1ccc(S(=O)(=O)N2CCC(C(=O)N3CCC(C)CC3)CC2)cc1	-1	8	-8	42*	8	9	-19
C/C(=N\Nc1ccc(C(=O)c2c(C)cc3ccccn23)cc1[N+](=O)[O-])c1ccc(O)cc1	i	-1	13	3	-2	34	.
Nc1ccc(-c2cc(-c3ccc(N)cc3)nc(-c3ccccc3)n2)cc1	i	4	-2	-14	-12	14	.
O=C(CSc1nnc(C2CC2)n1C1CC1)c1cccs1	-1	-6	0	7	3	.	.
COc1ccc(CNS(=O)(=O)/C=C/c2cc(C)ccc2CNC(=O)OC(C)(C)C)cc1	.	11	.	12	.	.	.
CCCNS(=O)(=O)c1ccc(Oc2ncc(C(F)(F)F)cc2Cl)cc1	i	10	-10	31*	32	-16	-2
COc1ccc(/C=C/c2n[nH]c(=O)c(C#N)c2C)cc1	0	-25	12	13	8	-20	.
COc1cccc(CNC(=O)C2CCN(c3nc(OC)nc(OC)n3)CC2)c1	.	5	.	13	.	.	.
CCOc1ccccc1N1CCN(C(=O)NCc2ccc(Cl)cc2)CC1	0	5	9	3	19	26	.
COc1ccc(-c2ncncc2-c2csc(C)n2)c(O)c1OC	0	1	-2	-11	-3	-10	.
CN(C)c1nc(N(C)C)c2cnn(C)c2n1	i	5	-8	6	6	.	.
SMILES	Vc quorum ag	PrPC TRFRET	MazEF act	CCHF vOTU inh-1	Yp Topo-I inh	VHR inh abs	CCHF vOTU inh-2
O=C1N[C@@H](Cc2c[nH]c3ccccc23)C(=O)N[C@H]1Cc1ccccc1	-1	-1	-4	-1	-11	.	.
O=C(NC1(O)C(=O)c2ccccc2C1=O)c1c(Cl)cccc1Cl	-1	-4	-12	62*	4	21	14
CC(=NO)C1CCC2C3CCC4=CC(=NO)CCC4(C)C3C(=O)CC12C (centres undefined)	i	7	4	-20	9	.	.
C(=NN=C(NN=Cc1cccs1)NN=Cc1cccs1)c1cccs1	i	2	-4	33*	6	.	2
C#CCN1CC(COc2ccccc2)Oc2cccc(Oc3ccc(SC)c(C)c3)c2S1(=O)=O (centres undefined)	.	-1	.	31*	.	.	-13
N#Cc1ccc(CN2CCN(C(=O)CN3C(=O)NC4(CCCC4)C3=O)CC2)cc1	1	1	1	-6	2	.	.
Cc1cn(CC(=O)NCCCN2CCCC2=O)c(=O)[nH]c1=O	-1	-3	9	12	-2	.	.
C=CCn1c(COc2ccccc2)nnc1SCC(=O)Nc1ccc(S(=O)(=O)Nc2cc(C)nc(C)n2)cc1	.	2	.	-2	.	.	.
Cc1cc(C)c(C#N)c(N2CCN(C(=O)C3COc4ccccc4O3)CC2)n1 (centres undefined)	0	-8	-4	48*	12	.	-30
CCOc1ccc(N/C(SCc2cccc([N+](=O)[O-])c2)=C(/C#N)C(N)=O)cc1	0	7	2	-1	1	16	.
Cc1nnc(N/N=C/c2ccccc2F)n1N	-1	0	0	75*	2	31	-14
CN1CCS/C1=C/C=C1\SC(=S)N(CC(=O)O)C1=O	i	-54	-512	35*	-6	30	10
COc1ccc(N)c2c1OCCC2=O	0	-10	-5	57*	-2	-3	-13
CC1(C(=O)N2CCN(c3ccccc3)CC2)CC1(Cl)Cl (centres undefined)	i	-2	17	3	-8	18	.
CS(=O)(=O)c1ccc(N2CCN(S(=O)(=O)c3cccs3)CC2)c([N+](=O)[O-])c1	i	-28	-3	35*	-4	.	-18
